# Source: PubChem BioAssay AID1117361 (Southern Research Institute, 2015)
# About 900 (25%) of roughly 3,600 compounds were called active. No rule for the calls is given here. The list is a sample of the results. Results with a measured potency or affinity are listed apart.
# Biological target: Protein Tat (Human immunodeficiency virus type 1 group M subtype B (isolate HXB2)) (UniProt P04608)
# Assay: HIV-1 Tat–TAR interaction blockers – biochemical, fluorescence polarization, FAM-labeled TAR RNA, counter-screen for Vif-APOBEC3G degradation inhibitor project, dose response (AID 1117361)
# Conditions: Tat-TAR RNA binding; series mostly up to 100 µM; inhibition: at the top concentration
SMILES,inhibition,outcome
CCCn1nc2cc(C(=O)NCc3ccc4c(c3)OCO4)ccc2c1OCC,0.68% (inactive),
CCn1c(N)c(C(=O)NCc2ccc3c(c2)OCO3)sc1=S,,inactive
COC(=O)C1=C(O)/C(=C/c2cccc(OC)c2O)N=C1C,,inactive
COC(=O)C1=C(O)/C(=C\c2ccc(CNC(=O)C(=O)Nc3ccc(C)c(C)c3)o2)N=C1C,9.02% (inactive),
CCOC(=O)c1c(C)c(/C=N/Nc2ccccc2)n(C)c1C,,inactive
CCC(C)Nc1nc2c(c(=O)[nH]c(=O)n2C)n1CCC(C)C (centres undefined),,inactive
COC(=O)c1cn[nH]c1NC(=S)Nc1ccc(C)cc1Cl,15.7% (inactive),
CCCCNC(=O)C1CCCN(S(=O)(=O)c2ccc(-n3cnnn3)cc2)C1 (centres undefined),,inactive
CCN(CC)c1ccc(C2C3CCCCC3(O)CCN2CC(=O)Nc2ccccc2)cc1 (centres undefined),5.41% (inactive),
COc1ccccc1NC(=O)c1cc2ccccc2o/c1=N\O,15% (inactive),
CC1CN(S(=O)(=O)c2cc(C(=O)NCc3ccncc3)ccc2Cl)CC(C)O1 (centres undefined),3.3% (inactive),
Cc1ccc(Cn2ccc(NC(=O)c3cc(-c4cccc(Cl)c4)on3)n2)cc1,9.55% (inactive),
COc1ccc(NC(=O)C2CCCNC2)cc1OCC(C)C (centres undefined),,inactive
O=c1c2c(nc(NCCO)n1CC1CCCCC1)-c1ccccc1CC21CCCC1,,inactive
CC(Sc1nnnn1C)C(=O)Nc1ccccc1-c1ccccc1 (centres undefined),2.7% (inactive),
CCOC(=O)CCC(=O)N1CCNC(=O)C1,,inactive
CCNC(=O)c1ccc(-n2nc(C(F)(F)F)c3c2CCCC3)cc1,1.35% (inactive),
CS(=O)(=O)c1ccc2nnn(OCC(=O)Nc3cccc(C#N)c3)c2c1,,inactive
Cc1cccc2c1NC1(CCCC1)CC2C (centres undefined),14% (inactive),
O=C(NCCCN1CCOCC1)C1CC(=O)N(CCc2ccccc2)C1 (centres undefined),,inactive
CCN(CC)c1ccc(NC(=O)c2c(C)noc2C)cc1,,inactive
O=C(c1ccc2c(c1)[nH]c(=S)n1c3ccccc3nc21)N1CCN(c2cccc(Cl)c2)CC1,4.12% (inactive),
COc1ccc(S(=O)(=O)N2CCC(C(=O)NCc3cccnc3)CC2)cc1Cl,3.01% (inactive),
COc1cc(NC(=O)c2cc3nc(-c4ccccc4)cc(-c4ccccc4)n3n2)cc(OC)c1OC,2.7% (inactive),
CC(=O)c1cccc(NC(=O)CC2Oc3ccc(C)cc3NC2=O)c1 (centres undefined),9.46% (inactive),
O=C(CCNS(=O)(=O)c1ccc(Cl)cc1)NCc1cccnc1,,inactive
C=C(C)C1CC=C(C)/C(=N\NC(=O)CCC(=O)Nc2ccc(C)c(C)c2)C1 (centres undefined),,inactive

SMILES,inhibition,outcome
O=c1c2c([nH]c3ccccc13)CCCCCC2,3.38% (inactive),
CC(C)CCNC(=O)Cn1c2c(c(-c3ccccc3Cl)cc1=O)CCC2,11.6% (inactive),
FC(F)(F)C1=Nc2cccc3cccc(c23)N1,1.67% (inactive),
CCc1nc(-c2ccc(C)nc2OC)no1,9.46% (inactive),
CS(=O)(=O)c1ccc(C(=O)Nc2nc(-c3ccco3)c(-c3ccco3)s2)cc1,27.7% (inactive),
COc1ccc(NC(=O)CSc2nc3c(cc2C#N)CN(C)CC3)cc1,7.68% (inactive),
O=S(=O)(N1CCOCC1)N1CCCN(S(=O)(=O)N2CCOCC2)CC1,,inactive
Cc1c(C(=O)N2CCCCC2)nnn1-c1nonc1N,7.01% (inactive),
CCOC(=O)N1CCC(N2C(=O)c3ccccc3C2Nc2ccccc2)CC1 (centres undefined),,inactive
COc1ccc(C(=O)n2nc(-c3ccc(Cl)cc3)nc2N)cc1OC,13.6% (inactive),
COc1ccc(-c2noc(Cc3ccc(Cl)cc3)n2)cc1OC,,inactive
Cc1cc(C)c2c(=N)c3ccccc3n(CCCCCCCCn3c4ccccc4c(=N)c4c(C)cc(C)nc43)c2n1,,inactive
COc1cccc(OC)c1OCCCc1c(C)n[nH]c1C,5.41% (inactive),
O=C(N/C(=C/c1ccc(Cl)cc1)c1nc2ccccc2[nH]1)c1ccco1,4.05% (inactive),
COc1cccc(C(=O)Nc2nc3ccccc3[nH]2)c1,10.9% (inactive),
CCN(CC)C(=O)CCNS(=O)(=O)c1ccc(C)cc1,2.7% (inactive),
Clc1ccc(-c2nnnn2-c2ccc(Cl)c(Cl)c2)cc1Cl,4.73% (inactive),
CCc1nnc(SCC(=O)NC2CCCCC2)nc1CC,13.6% (inactive),
Fc1ccc(-c2nnc(Cc3nnc(-c4ccc(F)cc4)o3)o2)cc1,1.36% (inactive),
Cc1ccc2c(c1C)NC(=O)C2(O)CC(=O)c1ccc2c(c1)OCO2 (centres undefined),2.73% (inactive),
O=C(NCc1ccc2c(c1)OCO2)c1cc2ncc(Br)cn2n1,25.9% (inactive),
CCOc1ccc(N(CC(=O)NCCC2=CCCCC2)S(=O)(=O)c2ccccc2)cc1,,inactive
CCNC(=O)OCC(CC)NC(=O)OCC(C)C (centres undefined),,inactive
Cc1cc(C)cc(-c2nnc(SCC(=O)NCc3cccs3)o2)c1,,inactive
CCN(CC)c1ccc(/C=C2\C(=O)N(c3nnc(C)c(=O)[nH]3)N=C2C)cc1,,inactive
c1ccc(N2CCN(c3ccc4nncn4n3)CC2)nc1,2.03% (inactive),
Cc1noc(C)c1C(=O)N1CCN(c2ncccn2)CC1,2.7% (inactive),
